Screening results as filed in PubChem.
AMA1 RON2 block: disrupts binding of P. falciparum AMA1 to RON2; 360,000 tested, 0.2% active; Potency, µM (series often up to 58.2 µM), usual class: inhibitors; AlphaScreen AMA1-biotinylated RON2 peptide binding; note: nearly all actives have a fitted effect of over 45% in size
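AMA1 (3D7) with his tag at 25 nM final met compounds first, then biotinylated RON2 peptide at 25 nM; detection used donor plus acceptor beads, 10 µg/mL apiece, read by AlphaScreen after 30 min at room temperature.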
CHX counter: counter-screen hit for Shiga toxin inhibitors, cycloheximide; cell reporter, cycloheximide protein synthesis inhibition counterscreen; max response, %; 300,000 tested, 12% active; in the data active = max response mostly above about 13%, no sharp cut-off; inactive = mostly below about 14%; note: read at 38.3 µM for the half of the compounds with a filed dose
Pf growth 48h: P. falciparum growth inhibition at 48 hours (one generation); P. falciparum luciferase growth in erythrocytes, 48 h; Potency, µM (series often up to 28.7 µM), hits mostly inhibitors; 310,000 tested, 5.9% active
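Compounds are pin-transferred into medium, infected erythrocytes (2% hematocrit, 0.1% parasitemia final) are added, and plates sit one parasite generation at 37 C in 5% CO2. Detection reagent is then added and luminescence measured.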
Shiga inhibitor: blocks Shiga toxin action in Vero cells; Vero cells, Shiga toxin protein synthesis inhibition reporter; inhibition, % at 38.7 µM; 290,000 tested, 9.2% active; in the data active = inhibition mostly above about 28%, no sharp cut-off; inactive = mostly below about 43%
SARS PLpro yeast: inhibitors of SARS-CoV papain-like protease in yeast | S. cerevisiae expressing SARS-CoV PLpro, growth rescue | Potency, µM (titrated, usually from 32.9 µM), actives largely listed as activators | 330,000 tested, 0.19% active; calls by dose curve; note: nearly all actives have a fitted effect of over 55% in size
Pf growth 96h: inhibits malaria parasite growth, 96 h | P. falciparum luciferase reporter growth, 96 h | Potency, µM (titrated, usually from 28.7 µM), usual class: inhibitors | 320,000 tested, 6.9% active
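Luminescence readout: decreased luciferase signal marks inhibited growth of reporter-expressing P. falciparum in infected red cells (2% hematocrit, 0.05% parasitemia final), exposed to compound two generations (96 h, 37 C, 5% CO2).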
Of the large screens only hits and unclear results are named; the others gave an inactive call. A selection: hits, their analogues and other compounds. The true share with any hit is near 19%. Unless noted, calls come from the whole dose curve; as a rule, active = well fitted curve in the direction sought with a large enough effect; inconclusive = small, poorly fitted or top-dose-only effect, or another doubt; inactive = no such curve, though single readings can be large; an effect the other way counts as inactive or inconclusive.

Cc1ccc(/C=N/NC(=O)c2cc(C)oc2C)cc1	CHX counter 53, Shiga inhibitor 60
Cc1ccc(NCc2ccccc2)cc1	AMA1 RON2 block inconclusive, CHX counter 49, Shiga inhibitor 94
CCCS(=O)(=O)NC(=O)C1(C)CCN(C(=O)c2ccc(C(F)(F)F)nc2C)C1 (stereo not drawn)	none (no result: CHX counter, Pf growth 48h, Shiga inhibitor, SARS PLpro yeast, Pf growth 96h)
COC(=O)C[C@H]1CC[C@H](NC(=O)c2cccc(F)c2)[C@@H](CO)O1	none (no result: CHX counter, Pf growth 48h, Shiga inhibitor, SARS PLpro yeast, Pf growth 96h)
CCn1ccc(C(=O)Nc2ccc3c(c2)CCC3)n1	Shiga inhibitor 113.2
CC(C)Oc1ccc(CN2CCC(n3nccc3NC(=O)C3CC3)CC2)cc1	Pf growth 96h inconclusive
CCC(=Nc1ccc(OC)cc1OC)c1c(O)n(C2CCCCC2)c(=O)[nH]c1=O	Pf growth 48h 7.4µM, Pf growth 96h inconclusive
COc1cccc(-n2nc(-c3ccnn3-c3ccccc3)c(=O)n(C)c2=O)c1	Pf growth 96h 11.7µM (no result: Pf growth 48h)
CCCSc1ncnc2c1oc1ccccc12	CHX counter 25.0, Pf growth 96h inconclusive
COc1cccc(C(=O)NNc2nc(C)cc(C)n2)c1	none
C#C[C@]1(O)CC[C@@H]2[C@H]3CCC4=CCCC[C@@H]4[C@@H]3CC[C@@]21C	none (no result: AMA1 RON2 block, CHX counter, Shiga inhibitor, SARS PLpro yeast)
CCCCCNc1nc(N2CCCC2)c2c(c1C#N)CCN(C)C2	AMA1 RON2 block inconclusive, Pf growth 48h 4.1µM
O=C(Nc1ccccc1)Nc1cccc2ccccc12	CHX counter 18.7
Cc1ccc(/C=N/NC(=O)C[n+]2ccccc2)s1	none
CC(C)NC(=O)c1cc2cc([N+](=O)[O-])ccc2s1	none
CC(c1ccc(Br)cc1)N1CC23C=CC(O2)C(C(=O)O)C3C1=O (stereo not drawn)	none (no result: Pf growth 48h)
Cc1cc(-c2ccccc2)nc(N/N=C/c2ccccc2)n1	CHX counter 32.3, Shiga inhibitor 55.1
C/C(=N\NC(=O)c1c[nH]c2ccccc12)c1ccc(C)s1	CHX counter 25.0, Pf growth 48h inconclusive
Oc1ccc2ccccc2c1CN1CCN(c2ccccc2)CC1	Pf growth 48h 8.3µM, Pf growth 96h inconclusive
O=C1COc2ccccc2N1Cc1ccc(Cl)cc1	none
Cc1ccc(C(=O)NNc2c3ccccc3nc3ccccc23)cc1	CHX counter 41.4, Pf growth 48h 13.1µM, Shiga inhibitor 85.1
Cc1cccc(OCCC(=O)Nc2ccc(Cl)cc2F)c1	SARS PLpro yeast inconclusive (no result: Shiga inhibitor)
O=C(Nc1ccccc1)Nc1ccc2ncoc2c1	CHX counter 42, Shiga inhibitor 64
CCCCNc1ncnc2[nH]ncc12	none (no result: CHX counter, Pf growth 48h, Shiga inhibitor, SARS PLpro yeast, Pf growth 96h)
Cc1ccc(S(=O)(=O)/N=c2\ccc(Cl)cn2C(F)F)cc1	none
COc1ccc(CN2CCN(C(=O)c3ccc(S(=O)(=O)N4CCCCCC4)cc3)CC2)cc1	Pf growth 48h 10µM, Pf growth 96h inconclusive (no result: CHX counter, Shiga inhibitor)
Fc1ccc2[nH]c3c(NCc4ccccc4)ncnc3c2c1	Pf growth 48h 5.86µM, Pf growth 96h 3.7µM
Cc1ccc(-c2nnn(CC(=O)N(Cc3cccs3)C(C(=O)NC3CCCC3)c3ccncc3)n2)cc1 (stereo not drawn)	Pf growth 48h 5.9µM, Pf growth 96h inconclusive
FC(F)Sc1ccc(N=C2NN=C(c3ccc4c(c3)OCCO4)CS2)cc1	CHX counter 25, Pf growth 48h inconclusive, Shiga inhibitor 47, Pf growth 96h inconclusive
COc1ccc(/C=C(\NC(=O)c2ccc([N+](=O)[O-])cc2)C(=O)NCCCN2CCOCC2)cc1	Pf growth 96h inconclusive
CS(=O)(=O)Nc1ccccc1-c1cccc2nccn12	none (no result: CHX counter, Pf growth 48h, Shiga inhibitor, SARS PLpro yeast, Pf growth 96h)
O=C(O)c1ccc(-c2nc3ccccc3s2)o1	CHX counter 45, Shiga inhibitor 78
O=C(NCCN1CCOCC1)c1ccc(NS(=O)(=O)c2cccc([N+](=O)[O-])c2)cc1	none (no result: CHX counter, Shiga inhibitor)
Cc1ccc(NC(=O)Cn2nnc(-c3ccccc3NC(=O)c3cccs3)n2)cc1	Pf growth 48h 13.1µM (no result: Pf growth 96h)
CNc1ccc(C2(O)C(=O)c3ccccc3C2=O)cc1	none
CN(C)c1ccc(/C=C(/NC(=O)c2ccccc2)C(=O)N2CCCC2)cc1	none
O=C(NC1CCCCCC1)C(=S)NCCc1ccccc1	Pf growth 96h 10µM
O=C(Nc1ccccc1)N(CCCN1CCOCC1)Cc1cc2cc3c(cc2[nH]c1=O)OCCO3	Pf growth 48h 13µM
Cc1ccc(NC(=O)N2CCC(NC(=O)c3ccco3)CC2)cc1	none
COc1cc(NC(=S)Nc2ccccn2)cc(OC)c1	Pf growth 48h inconclusive
Cc1cc(C)c2c(N)c(C(=O)Nc3ccc(F)cc3)sc2n1	CHX counter 44.6, Shiga inhibitor 91.8, Pf growth 96h inconclusive
CCC(=O)Nc1ccc(/C(C)=N/NC(=O)c2c(Br)c(C)nn2C)cc1	Pf growth 96h inconclusive
CCNc1nc(OC)nc(SCC(=O)Nc2ccccc2)n1	none
Nc1c(C(O)(C(F)(F)F)C(F)(F)F)cc(C(O)(C(F)(F)F)C(F)(F)F)c2ccccc12	Pf growth 48h 9.3µM, Pf growth 96h inconclusive
CCN(c1ccccc1)S(=O)(=O)c1ccc(NC(=O)c2ccco2)cc1	Pf growth 48h 10.4µM
O=C(O)Cc1csc(Nc2cccc(Cl)c2)n1	CHX counter 16, Pf growth 96h 13µM
CC(=O)c1ccc(NC(=S)N2CCN(S(=O)(=O)c3ccc(F)cc3)CC2)cc1	none
O=C(NCCc1ccc(O)c(O)c1)C1COc2ccccc2O1 (stereo not drawn)	Pf growth 48h inconclusive
CCOC(=O)/C(C#N)=C\c1ccc(CC)s1	CHX counter 79.6, Shiga inhibitor 101.9
CC(C)(C)NC(=O)CN(C(=O)CN1C(=O)C(=O)c2ccccc21)C(C)(C)C	Pf growth 96h 13µM
O=C(CN1C(=O)NC(c2ccccc2)(c2ccccc2)C1=O)N1CCN(c2ccccc2F)CC1	AMA1 RON2 block inconclusive, Pf growth 48h 13µM, Pf growth 96h inconclusive (no result: CHX counter, Shiga inhibitor)
COc1ccsc1C(=O)NCCN1CCOCC1	SARS PLpro yeast inconclusive
O=C(CN(c1ccc(F)cc1)S(=O)(=O)c1ccccc1)NCCSC1CCCCC1	Pf growth 48h 6.57µM, Pf growth 96h inconclusive
COCCNC(=O)C(c1ccncc1)N(Cc1ccccc1)C(=O)Cn1nnc2ccccc21 (stereo not drawn)	CHX counter 33.3, Shiga inhibitor 42.2, Pf growth 96h inconclusive
COc1ccccc1C(=O)NCC1(c2ccccc2)CCCC1	Pf growth 48h inconclusive
COc1cccc(CNC(=O)Cn2c(=O)c3cccn3c3ccccc32)c1	none
